In publication PMC7862700, “An all-to-all approach to the identification of sequence-specific readers for epigenetic DNA modifications on cytosine”:

Assays:
Assay in all cases: DAPPL (digital affinity profiling via proximity ligation, sequencing); 10 mM Tris-HCl pH 7.5, 50 mM NaCl, 1 mM DTT, 4% glycerol, room temperature, 30 min; GST-TFs on glutathione beads, 16-mer random dsDNA library, 0.1% formaldehyde crosslink after washing; high values mean tight binding
Conditions in all cases: protein: recombinant; tags: N-terminal GST; dsDNA, one strand shown
ERF = biological target: T1, ERF (Homo sapiens, UniProt P50548 1-548)
T1 sequence: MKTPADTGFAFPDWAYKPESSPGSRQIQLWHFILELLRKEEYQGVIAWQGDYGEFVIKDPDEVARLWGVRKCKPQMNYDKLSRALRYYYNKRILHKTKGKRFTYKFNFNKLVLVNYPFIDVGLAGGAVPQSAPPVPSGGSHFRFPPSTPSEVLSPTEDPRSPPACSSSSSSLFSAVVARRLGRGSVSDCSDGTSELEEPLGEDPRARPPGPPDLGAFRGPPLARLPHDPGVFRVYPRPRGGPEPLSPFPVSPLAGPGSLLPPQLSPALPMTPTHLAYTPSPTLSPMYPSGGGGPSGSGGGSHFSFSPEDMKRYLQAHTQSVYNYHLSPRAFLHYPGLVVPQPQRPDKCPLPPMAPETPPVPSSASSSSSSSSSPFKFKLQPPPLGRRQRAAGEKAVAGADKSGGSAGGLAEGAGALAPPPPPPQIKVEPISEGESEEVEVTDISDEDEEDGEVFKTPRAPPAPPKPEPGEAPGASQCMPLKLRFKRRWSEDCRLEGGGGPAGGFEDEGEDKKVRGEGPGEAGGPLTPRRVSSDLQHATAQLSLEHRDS
Method in brief: (§1)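 Beads coated with glutathione captured GST-fused human transcription factors that had been expressed in yeast, and the factors were then given DNA barcodes and pooled with a tag-only sample. The pools were incubated with 200 nmole of a random double-stranded 16-mer DNA library in Tris/NaCl/DTT/glycerol buffer for 30 min at room temperature, washed, crosslinked with 0.1% formaldehyde and proximity-ligated with BsaI/T4 ligase at 37 °C for 1 h. PCR amplification and Illumina NextSeq500 sequencing came last. Binding signal is each hexamer's read frequency for a factor divided by its frequency for the tag-only sample.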

ETV3L = biological target: T2, ETV3L (Homo sapiens, UniProt Q6ZN32 1-361)
T2 sequence: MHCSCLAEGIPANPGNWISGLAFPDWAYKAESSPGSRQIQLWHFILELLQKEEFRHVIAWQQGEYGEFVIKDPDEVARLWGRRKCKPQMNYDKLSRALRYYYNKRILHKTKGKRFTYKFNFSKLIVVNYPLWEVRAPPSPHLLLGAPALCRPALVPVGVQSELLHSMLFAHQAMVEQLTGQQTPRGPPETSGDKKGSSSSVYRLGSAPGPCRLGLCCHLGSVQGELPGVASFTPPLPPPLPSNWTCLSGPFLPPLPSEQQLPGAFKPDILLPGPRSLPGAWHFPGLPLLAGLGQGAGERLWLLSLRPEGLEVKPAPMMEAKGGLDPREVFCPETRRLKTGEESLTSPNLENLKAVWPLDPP
Method in brief: as §1

ETS2 = biological target: T3, ETS2 (Homo sapiens, UniProt P15036 1-469)
T3 sequence: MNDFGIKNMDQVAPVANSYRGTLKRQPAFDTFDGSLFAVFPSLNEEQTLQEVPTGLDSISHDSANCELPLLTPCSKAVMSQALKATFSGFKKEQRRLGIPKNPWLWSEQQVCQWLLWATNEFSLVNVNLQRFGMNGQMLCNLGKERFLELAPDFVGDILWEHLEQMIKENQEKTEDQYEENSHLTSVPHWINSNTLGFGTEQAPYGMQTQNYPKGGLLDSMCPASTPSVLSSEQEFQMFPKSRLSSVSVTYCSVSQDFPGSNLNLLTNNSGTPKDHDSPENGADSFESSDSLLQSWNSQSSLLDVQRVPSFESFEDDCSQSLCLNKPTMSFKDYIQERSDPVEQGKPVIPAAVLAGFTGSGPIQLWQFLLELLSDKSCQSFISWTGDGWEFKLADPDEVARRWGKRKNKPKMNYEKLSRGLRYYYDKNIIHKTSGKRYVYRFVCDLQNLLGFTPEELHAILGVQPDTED
Method in brief: as §1

SPDEF = biological target: T4, SPDEF (Homo sapiens, UniProt O95238 1-335)
T4 sequence: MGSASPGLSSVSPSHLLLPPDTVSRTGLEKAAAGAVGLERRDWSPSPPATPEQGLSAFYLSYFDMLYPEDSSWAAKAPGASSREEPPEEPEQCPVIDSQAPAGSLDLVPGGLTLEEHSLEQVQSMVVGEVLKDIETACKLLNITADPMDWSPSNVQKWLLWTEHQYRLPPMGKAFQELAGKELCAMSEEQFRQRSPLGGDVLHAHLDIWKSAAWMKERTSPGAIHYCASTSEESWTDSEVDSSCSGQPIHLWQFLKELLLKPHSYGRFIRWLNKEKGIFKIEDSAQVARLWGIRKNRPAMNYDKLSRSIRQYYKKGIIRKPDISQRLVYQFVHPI
Method in brief: as §1

ETV7 = biological target: T5, ETV7 (Homo sapiens, UniProt Q9Y603 1-341)
T5 sequence: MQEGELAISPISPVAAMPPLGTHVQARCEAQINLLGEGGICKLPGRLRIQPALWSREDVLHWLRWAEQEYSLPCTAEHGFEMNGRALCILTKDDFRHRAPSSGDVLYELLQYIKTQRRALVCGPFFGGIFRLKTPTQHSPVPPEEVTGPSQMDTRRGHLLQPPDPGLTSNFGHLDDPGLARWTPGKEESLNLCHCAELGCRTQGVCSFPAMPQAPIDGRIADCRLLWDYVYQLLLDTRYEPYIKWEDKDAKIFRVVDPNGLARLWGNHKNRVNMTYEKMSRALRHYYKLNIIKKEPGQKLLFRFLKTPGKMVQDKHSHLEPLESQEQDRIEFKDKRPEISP
Method in brief: as §1

ELF5 = biological target: T6, ELF5 (Homo sapiens, UniProt Q9UKW6-2 1-255)
T6 sequence: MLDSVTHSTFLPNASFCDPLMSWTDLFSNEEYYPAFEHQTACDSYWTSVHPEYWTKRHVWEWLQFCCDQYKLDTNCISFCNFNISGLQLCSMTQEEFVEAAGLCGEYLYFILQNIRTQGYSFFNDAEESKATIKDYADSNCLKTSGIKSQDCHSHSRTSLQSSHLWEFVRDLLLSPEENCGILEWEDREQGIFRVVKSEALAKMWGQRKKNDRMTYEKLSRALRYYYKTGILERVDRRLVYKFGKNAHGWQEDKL
Method in brief: as §1

ETV3 = biological target: T7, ETV3 (Homo sapiens, UniProt P41162-2 1-143)
T7 sequence: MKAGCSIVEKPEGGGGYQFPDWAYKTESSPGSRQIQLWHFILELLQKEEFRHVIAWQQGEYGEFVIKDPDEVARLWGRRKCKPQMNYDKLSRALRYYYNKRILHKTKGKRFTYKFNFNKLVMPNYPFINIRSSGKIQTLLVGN
Method in brief: as §1

ETV6 = ETV6 (Homo sapiens, UniProt P41212 1-452)
Method in brief: as §1

Sequence of ETV6 (P41212 whole entry): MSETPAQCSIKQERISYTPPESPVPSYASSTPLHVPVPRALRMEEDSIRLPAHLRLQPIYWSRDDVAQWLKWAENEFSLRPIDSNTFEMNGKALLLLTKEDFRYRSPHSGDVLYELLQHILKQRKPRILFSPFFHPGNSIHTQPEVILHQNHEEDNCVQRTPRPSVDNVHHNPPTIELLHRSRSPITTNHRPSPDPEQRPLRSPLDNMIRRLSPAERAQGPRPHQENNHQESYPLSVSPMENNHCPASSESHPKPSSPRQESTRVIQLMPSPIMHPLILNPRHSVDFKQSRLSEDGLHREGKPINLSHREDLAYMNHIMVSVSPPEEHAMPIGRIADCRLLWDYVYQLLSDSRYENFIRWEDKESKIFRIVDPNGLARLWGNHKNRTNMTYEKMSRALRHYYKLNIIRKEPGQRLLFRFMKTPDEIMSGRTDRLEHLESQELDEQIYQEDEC

Q: Which binding signal (ERF) does the source give for TCCGGC here?
A: 2.13 fold enrichment (6-mer frequency, TF over GST control)

Q: What about the binding signal (ETV3L) of the same sequence?
A: 2.23 fold enrichment (6-mer frequency, TF over GST control)

Q: What about the binding signal (ETS2) of the same sequence?
A: 2.08 fold enrichment (6-mer frequency, TF over GST control)

Q: And the binding signal (SPDEF)?
A: 3.14 fold enrichment (6-mer frequency, TF over GST control)

Q: What about the binding signal (ETV7) of the same sequence?
A: 1.95 fold enrichment (6-mer frequency, TF over GST control)

Q: And the binding signal (ELF5)?
A: 2.67 fold enrichment (6-mer frequency, TF over GST control)

Q: And the binding signal (ETV3)?
A: 2.32 fold enrichment (6-mer frequency, TF over GST control)

Q: And the binding signal (ETV6)?
A: 2.28 fold enrichment (6-mer frequency, TF over GST control)

Q: For CCATAT, which binding signal (ERF) is on record?
A: 1.23 fold enrichment (6-mer frequency, TF over GST control)

Q: What about the binding signal (ETV3L) of the same sequence?
A: 1.27 fold enrichment (6-mer frequency, TF over GST control)

Q: And the binding signal (ETS2)?
A: 1.22 fold enrichment (6-mer frequency, TF over GST control)

Q: And the binding signal (SPDEF)?
A: 1.33 fold enrichment (6-mer frequency, TF over GST control)

Q: And the binding signal (ETV7)?
A: 1.16 fold enrichment (6-mer frequency, TF over GST control)

Q: And the binding signal (ELF5)?
A: 1.24 fold enrichment (6-mer frequency, TF over GST control)

Q: What about the binding signal (ETV3) of the same sequence?
A: 1.19 fold enrichment (6-mer frequency, TF over GST control)

Q: What about the binding signal (ETV6) of the same sequence?
A: 1.15 fold enrichment (6-mer frequency, TF over GST control)

Q: For TTACAA, which binding signal (ERF) is on record?
A: 1.23 fold enrichment (6-mer frequency, TF over GST control)

Q: And the binding signal (ETV3L)?
A: 1.1 fold enrichment (6-mer frequency, TF over GST control)

Q: What about the binding signal (ETS2) of the same sequence?
A: 1.16 fold enrichment (6-mer frequency, TF over GST control)

Q: And the binding signal (SPDEF)?
A: 1.22 fold enrichment (6-mer frequency, TF over GST control)

Q: And the binding signal (ETV7)?
A: 1.11 fold enrichment (6-mer frequency, TF over GST control)

Q: What about the binding signal (ELF5) of the same sequence?
A: 1.17 fold enrichment (6-mer frequency, TF over GST control)

Q: What about the binding signal (ETV3) of the same sequence?
A: 1.08 fold enrichment (6-mer frequency, TF over GST control)

Q: What about the binding signal (ETV6) of the same sequence?
A: 1.09 fold enrichment (6-mer frequency, TF over GST control)

Q: For AATCAC, which binding signal (ERF) is on record?
A: 1.05 fold enrichment (6-mer frequency, TF over GST control)

Q: What about the binding signal (ETV3L) of the same sequence?
A: 1.12 fold enrichment (6-mer frequency, TF over GST control)

Q: What about the binding signal (ETS2) of the same sequence?
A: 1.06 fold enrichment (6-mer frequency, TF over GST control)

Q: And the binding signal (SPDEF)?
A: 1.05 fold enrichment (6-mer frequency, TF over GST control)

Q: What about the binding signal (ETV7) of the same sequence?
A: 1.02 fold enrichment (6-mer frequency, TF over GST control)

Q: And the binding signal (ELF5)?
A: 1.09 fold enrichment (6-mer frequency, TF over GST control)

Q: What about the binding signal (ETV3) of the same sequence?
A: 1.07 fold enrichment (6-mer frequency, TF over GST control)

Q: And the binding signal (ETV6)?
A: 1.09 fold enrichment (6-mer frequency, TF over GST control)

Q: For CTGGTA, which binding signal (ERF) is on record?
A: 1.28 fold enrichment (6-mer frequency, TF over GST control)

Q: What about the binding signal (ETV3L) of the same sequence?
A: 1.34 fold enrichment (6-mer frequency, TF over GST control)

Q: And the binding signal (ETS2)?
A: 1.32 fold enrichment (6-mer frequency, TF over GST control)

Q: And the binding signal (SPDEF)?
A: 1.4 fold enrichment (6-mer frequency, TF over GST control)

Q: What about the binding signal (ETV7) of the same sequence?
A: 1.4 fold enrichment (6-mer frequency, TF over GST control)

Q: And the binding signal (ELF5)?
A: 1.35 fold enrichment (6-mer frequency, TF over GST control)

Q: And the binding signal (ETV3)?
A: 1.29 fold enrichment (6-mer frequency, TF over GST control)

Q: What about the binding signal (ETV6) of the same sequence?
A: 1.29 fold enrichment (6-mer frequency, TF over GST control)

Q: Which results are given for CTTCGC?
A: binding signal (ERF): 1.61 fold enrichment (6-mer frequency, TF over GST control); binding signal (ETV3L): 1.45 fold enrichment (6-mer frequency, TF over GST control); binding signal (ETS2): 1.42 fold enrichment (6-mer frequency, TF over GST control); binding signal (SPDEF): 1.54 fold enrichment (6-mer frequency, TF over GST control); binding signal (ETV7): 1.38 fold enrichment (6-mer frequency, TF over GST control); binding signal (ELF5): 1.34 fold enrichment (6-mer frequency, TF over GST control); binding signal (ETV3): 1.43 fold enrichment (6-mer frequency, TF over GST control); binding signal (ETV6): 1.34 fold enrichment (6-mer frequency, TF over GST control)

Q: Which binding signal (ERF) does the source give for AATCCT here?
A: 1.21 fold enrichment (6-mer frequency, TF over GST control)

Q: And the binding signal (ETV3L)?
A: 1.24 fold enrichment (6-mer frequency, TF over GST control)

Q: And the binding signal (ETS2)?
A: 1.32 fold enrichment (6-mer frequency, TF over GST control)

Q: What about the binding signal (SPDEF) of the same sequence?
A: 1.45 fold enrichment (6-mer frequency, TF over GST control)

Q: What about the binding signal (ETV7) of the same sequence?
A: 1.41 fold enrichment (6-mer frequency, TF over GST control)

Q: And the binding signal (ELF5)?
A: 1.61 fold enrichment (6-mer frequency, TF over GST control)

Q: What about the binding signal (ETV3) of the same sequence?
A: 1.37 fold enrichment (6-mer frequency, TF over GST control)

Q: What about the binding signal (ETV6) of the same sequence?
A: 1.29 fold enrichment (6-mer frequency, TF over GST control)

Q: What does the source list for TCCGCC?
A: binding signal (ERF): 1.48 fold enrichment (6-mer frequency, TF over GST control); binding signal (ETV3L): 1.59 fold enrichment (6-mer frequency, TF over GST control); binding signal (ETS2): 1.54 fold enrichment (6-mer frequency, TF over GST control); binding signal (SPDEF): 1.83 fold enrichment (6-mer frequency, TF over GST control); binding signal (ETV7): 1.49 fold enrichment (6-mer frequency, TF over GST control); binding signal (ELF5): 2.2 fold enrichment (6-mer frequency, TF over GST control); binding signal (ETV3): 1.75 fold enrichment (6-mer frequency, TF over GST control); binding signal (ETV6): 1.63 fold enrichment (6-mer frequency, TF over GST control)

Q: With ACGTCC as the sequence, how does the binding signal (ERF) read?
A: 1.49 fold enrichment (6-mer frequency, TF over GST control)

Q: What about the binding signal (ETV3L) of the same sequence?
A: 1.59 fold enrichment (6-mer frequency, TF over GST control)

Q: What about the binding signal (ETS2) of the same sequence?
A: 1.64 fold enrichment (6-mer frequency, TF over GST control)

Q: What about the binding signal (SPDEF) of the same sequence?
A: 2.11 fold enrichment (6-mer frequency, TF over GST control)

Q: What about the binding signal (ETV7) of the same sequence?
A: 1.61 fold enrichment (6-mer frequency, TF over GST control)

Q: What about the binding signal (ELF5) of the same sequence?
A: 1.77 fold enrichment (6-mer frequency, TF over GST control)

Q: And the binding signal (ETV3)?
A: 1.61 fold enrichment (6-mer frequency, TF over GST control)

Q: And the binding signal (ETV6)?
A: 1.74 fold enrichment (6-mer frequency, TF over GST control)
